The record followed here is PubChem BioAssay (NCATS).

In assay [1] the test system is Zika virus NS2B-NS3 protease (unlinked complex). In words: Primary screen GU Rhodamine qHTS for Zika virus inhibitors: Unlinked NS2B-NS3 protease assay (AID 1347159). Also: % is scaled to controls: 0 for no effect and ±100 for the full control effect; nearly all actives have a fitted effect of over 60% in size. In a few lines:
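Percent inhibition derives from the 15-min fluorescence change (ex 480, em 540 nm), normalized to no-enzyme and no-inhibitor wells. Reactions contained 25 nM NS2B-NS3 complex and 1.5 microM substrate in 10 mM Tris-HCl pH 8.0.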

The subject of assay [2] is Zika virus NS2B-NS3 protease (linked construct). The experiment in a line: Primary screen NINDS Rhodamine qHTS for Zika virus inhibitors (AID 1347160). Also: nearly all actives have a fitted effect of over 55% in size. As to activity change, negative = inhibition: % is scaled to controls: 0 for no effect and ±100 for the full control effect. In a few lines:
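In 10 mM Tris-HCl pH 8.0 containing 0.01% Tween 20, linked NS2B-NS3 protease (25 nM final) is exposed to test compounds for 15 min. Cleavage of 1.5 microM Rhodamine110 substrate is tracked by fluorescence over 15 min.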

The target of assay [3] is Calcium and integrin-binding protein 1 (Homo sapiens) (UniProt Q99828). In words: Primary qHTS for Identification of Calcium Integrin Binding Protein 1 (CIB1) Competitor (AID 1508620).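 Also: GST tagged CIB1 binding a fluorescein labelled alphaIIb integrin peptide tracer; top concentration of the series differs between compounds; % is scaled to controls: 0 for no effect and ±100 for the full control effect.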 In a few lines: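 Fluorescence polarization competition: CIB1-GST (1 uM final) preincubated with compound 15 min at room temperature, then FITC-labeled alphaIIb peptide (100 nM final) added for another 15 min. Polarization read at Ex 480/Em 540.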
Sequence of Calcium and integrin-binding protein 1 (Homo sapiens) (Q99828 whole entry, looked up): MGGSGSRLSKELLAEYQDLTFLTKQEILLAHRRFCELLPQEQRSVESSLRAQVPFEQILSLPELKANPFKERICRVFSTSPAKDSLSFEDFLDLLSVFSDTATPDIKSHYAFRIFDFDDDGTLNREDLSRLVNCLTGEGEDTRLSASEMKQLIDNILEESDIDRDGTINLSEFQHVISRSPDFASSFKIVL

Assay [4] is described as follows: Primary qHTS for inhibitors of nuclear receptor binding SET domain protein 2 (NSD2) in an isogenic RCH-ACV NSD2 p.E1099K mutant (9B) (AID 1645876). Also: potency is read from the fitted curve at half-maximal effect; nearly all actives have a fitted effect of over 70% in size.
Assay [5] can be described thus: Primary qHTS for inhibitors of nuclear receptor binding SET domain protein 2 (NSD2) in an RCH-ACV wild type WT cells (2C) (AID 1645877). Also: potency is read from the fitted curve at half-maximal effect; nearly all actives have a fitted effect of over 70% in size.
Assay [6] has as its target Glutathione peroxidase 1 (Homo sapiens) (UniProt P07203). In words: Primary qHTS Assay for Inhibitors of Recombinant Selenoprotein Glutathione Peroxidase 1 (GPX1) (AID 1845191). Also: nearly all actives have a fitted effect of over 65% in size. As to activity, negative = inhibition: % is scaled to controls: 0 for no effect and ±100 for the full control effect. In a few lines:
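Recombinant GPX1 (10 nM final) was preincubated with compound for 30 min at room temperature, then reacted with 1 mM GSH, 0.5 mM CHP, 0.5 mM NADPH and 100 nM glutathione reductase; NADPH fluorescence (340/450 nm) was read at 0 and 15 min.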

The target of assay [7] is Phospholipid hydroperoxide glutathione peroxidase GPX4 (Homo sapiens) (UniProt P36969). The experiment in a line: Primary qHTS Assay for Inhibitors of Recombinant Selenoprotein Glutathione Peroxidase 4 (GPX4) (AID 1845192). Also: % is scaled to controls: 0 for no effect and ±100 for the full control effect; nearly all actives have a fitted effect of over 65% in size. The settings on record: outcome: dose series up to 50 µM unless noted. The procedure, abridged: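 GR-coupled readout: 100 nM GR, 1 mM GSH, 0.5 mM NADPH; NADPH fluorescence (ex 340/em 450 nm) read at t=0 and after 15 min RT. GPX4 200 nM, preincubated 30 min with compound; substrate 0.5 mM CHP.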
Sequence of Phospholipid hydroperoxide glutathione peroxidase GPX4 (Homo sapiens) (P36969 whole entry, looked up): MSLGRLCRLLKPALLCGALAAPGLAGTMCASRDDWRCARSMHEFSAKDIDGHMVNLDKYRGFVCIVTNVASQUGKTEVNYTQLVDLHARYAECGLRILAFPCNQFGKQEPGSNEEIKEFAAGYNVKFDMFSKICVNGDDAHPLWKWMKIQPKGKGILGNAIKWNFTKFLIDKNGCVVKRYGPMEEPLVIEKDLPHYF

The target in assay [8] is Luciferin 4-monooxygenase (Photinus pyralis) (UniProt P08659). The experiment in a line: Primary firefly luciferase (FLuc) qHTS assay for identification of artifact compounds. (AID 1845220). Also: nearly all actives have a fitted effect of over 60% in size.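 As to activity change, negative = inhibition: plate controls were DMSO vehicle for no effect and no enzyme for full effect.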 In a few lines: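 In this counter-screen for luciferase artifacts, test compounds met substrate (10 uM each luciferin and ATP) before 10 nM enzyme started the reaction. Light output was measured 5 min later.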

For assay [9], the system named is Nanoluciferase (engineered Oplophorus gracilirostris luciferase). The experiment in a line: Primary Nanoluciferase (NLuc) qHTS assay for identification of artifact compounds. (AID 1845222).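 Also: NLuc secreted into diluted conditioned medium of S16 cells; 0% = DMSO and -100% = no enzyme.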 In a few lines: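 Using secreted nanoluciferase in S16 culture medium (0.22 um filtered, 1:55 dilution), compounds were preincubated 15 min at RT. Signal was generated with Nano-Glo reagent (1:100) over 5 min.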

The nature of assay [10]: Primary redox qHTS assay for identification of artifact compounds. (AID 1845223).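 Also: 0% = DMSO and 100% = reference compound.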 The procedure, abridged:
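Amplex Red (25 uM) and HRP (250 mU/mL) in HBSS, with compounds for 15 min, then 250 uM DTT for 30 min, room temperature, dark. Fluorescence 525/598 nm read; normalized to DMSO and 10 uM DA3003; Hill fit.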

The subject of assay [11] is HeLa. In words: Primary qHTS to identify gynecologic anti-cancer compounds using libraries of approved drugs and bioactive compounds (AID 1345084). Also: % is scaled to controls: 0 for no effect and ±100 for the full control effect; nearly all actives have a fitted effect of over 55% in size. As to conditions: Gynecologic cancer cell panel viability, ATPlite luminescence, 48 h; series mostly up to 57.5 µM. In a few lines:
(§1)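 In this quantitative HTS, cell killing is estimated from loss of ATP-dependent luciferase light. Cells see five compound concentrations over a 48 h exposure.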

The subject of assay [12] is Hek293T. The description is as above. The settings on record: Gynecologic cancer cell panel viability, ATPlite luminescence, 48 h, control line for the selectivity index; series mostly up to 57.5 µM. The procedure, abridged:
as §1

In assay [13] the test system is JEG-3. The assay is described as above. The settings on record: Gynecologic cancer cell panel viability, ATPlite luminescence, 48 h; series mostly up to 57.5 µM. The procedure, abridged: as §1
Assay [14] deals with OV90. Described as above. As to conditions: Gynecologic cancer cell panel viability, ATPlite luminescence, 48 h; series mostly up to 57.5 µM. In a few lines:
as §1

Assay [15] concerns Tov112D. Described as above. The settings on record: Gynecologic cancer cell panel viability, ATPlite luminescence, 48 h; series mostly up to 57.5 µM. In a few lines:
as §1

Assay [16] can be described thus: qHTS drug screen for cell cycle checkpoint inhibitors in PARPi-resistant BRCA-mutant ovarian cancer cell lines. (AID 1963452; calls by dose curve). The settings on record: PEO1/OlaR viability, CellTiter-Glo luminescence, 96 h, stronger effect = lower value. In a few lines:
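PEO1, PEO4 and PEO1/OlaR ovarian cancer cells, 600 per well, exposed 96 h at 37C to a dilution series. Viability read by CellTiter-Glo luminescence, normalized to DMSO and empty wells; activity summarized as Z-AUC.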

Results filed as inconclusive are left out. The source made the active and inactive calls. Unless noted, calls follow the shape of the dose curve; as a rule, active = well fitted curve in the direction sought with a large enough effect; inconclusive = small, poorly fitted or top-dose-only effect, or another doubt; inactive = no such curve, though single readings can be large; an effect the other way counts as inactive or inconclusive.

Sequence of Glutathione peroxidase 1 (Homo sapiens) (P07203 whole entry, looked up): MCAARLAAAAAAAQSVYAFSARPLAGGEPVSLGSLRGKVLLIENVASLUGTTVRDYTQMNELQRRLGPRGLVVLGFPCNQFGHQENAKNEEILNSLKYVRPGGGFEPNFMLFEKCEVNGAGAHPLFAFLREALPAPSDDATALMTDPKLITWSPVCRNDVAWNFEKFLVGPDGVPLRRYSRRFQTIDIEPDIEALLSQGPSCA

As for `COC1CC(=O)C23C(=O)NC(CC(C)C)C2C(C)C(C)=CC3/C=C(\C)CCC(O)C1O` (stereo not drawn), the Potency entry in [1], in assay [2], in assay [6], in [7], in [8] and in assay [9] was “inactive” in each case. Moreover, the Potency result in assay [10], in assay [11], in [12], in assay [13], in [14] and in assay [15] was “inactive” throughout. The result in assay [3] was inactive. Moreover, the Potency is 3.99 µM (active) in [4] and 2.24 µM (active) in [5].
As for `COc1ccc(NC(=O)N2CCc3c2ccc2ccccc32)cc1N1CCN(C)CC1`, the Potency result in assay [1], in assay [6], in [7], in assay [8], in assay [9] and in assay [10] was “inactive” in each case. Also, the Potency entry in assay [11], in assay [12], in assay [13], in assay [14] and in [15] was “inactive” throughout. Besides, the result in assay [3] was inactive. The Potency in assay [4] and in assay [5] was 14.5 µM (active) each time.
`O=C(/C=C/n1cnc(-c2cc(C(F)(F)F)cc(C(F)(F)F)c2)n1)NNc1cnccn1`: the result in [3] was inactive. The Potency in [4] was 1.63 µM (active); in assay [5], 2.05 µM (active). The Potency entry in assay [6], in [7], in assay [8], in [9], in assay [10] and in [11] was “inactive” each time.
`CC1CCC2(NC1)OC1CC3C4CC=C5CC(O[C@@H]6O[C@H](CO)[C@@H](O[C@@H]7O[C@@H](C)[C@H](O)[C@@H](O)[C@H]7O)[C@H](O)[C@H]6O[C@@H]6O[C@@H](C)[C@H](O)[C@@H](O)[C@H]6O)CCC5(C)C4CCC3(C)C1C2C` (stereo partly drawn): the Potency result in [1], in [2], in [6] and in assay [7] was “inactive” each time. Further, in assay [3], the result was inactive. The Potency in assay [4] is 3.46 µM (active); in assay [5], 3.88 µM (active). For the same compound, the activity change, negative = inhibition in assay [8] was -5.29% [at 11.6 µM] (inactive). The activity, negative = inhibition in [9] is -1.63% [at 11.6 µM] (inactive). For the same compound, the activity change, negative = cytotoxicity was -18.6% [at 11.6 µM] (inactive) in assay [11], -11.9% [at 11.6 µM] (inactive) in [12], 4.54% [at 11.6 µM] (inactive) in assay [13] and -18.2% [at 11.6 µM] (inactive) in assay [15].
For `CCOc1cc(CNC2CCCC2)cc(Cl)c1OCc1ccc(Cl)cc1`, the Potency result in assay [1], in [2], in [6], in assay [8], in assay [9] and in assay [10] was “inactive” in each case. Besides, the Potency entry in [13] was “inactive”. For the same compound, in assay [3], the result was inactive. In addition, the Potency in assay [4] is 11.5 µM (active); in [5], 14.5 µM (active).
On to `c1ccc(Cn2c(-c3ccc(OCC(C4CCNCC4)n4c(-c5ccccc5)nc5ccccc54)cc3)nc3ccccc32)cc1` (stereo not drawn), for which the Potency entry in [2], in assay [6], in assay [7], in [8], in [9] and in assay [10] was “inactive” each time. Moreover, the Potency result in assay [11], in assay [12], in assay [13], in assay [14] and in [15] was “inactive” in each case. Moreover, the outcome in [3] was inactive. For the same compound, the Potency in [4] was 6.61 µM (active); in [5], 5.9 µM (active). Besides, the Z-AUC is 0.308 (inactive) in assay [16], -0.228 in assay [16] (measured here: PEO1 parental Z-AUC) and -0.72 in assay [16] (measured here: PEO4 Z-AUC).
